According to PubChem BioAssay (NCATS):
Records with an inconclusive call do not appear. A call without a number means that no potency is given here. Calls of active or inactive are those of the source. Calls follow the shape of the dose curve; as a rule, active = well fitted inhibition curve with a large enough effect; inconclusive = small, poorly fitted or top-dose-only effect; inactive = flat fitted curve, though single readings scatter.

What was measured:
Assay in all cases: qHTS profiling for inhibitors of Plasmodium falciparum proliferation (AID 504749); also: nearly all actives have a fitted effect of over 60% in size
Details in all cases: P. falciparum in erythrocytes, SYBR Green DNA, 72 h; series mostly up to 28.7 µM
[1] = system: CP191
Summary of the method: (§1)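 Readout was DNA-dye fluorescence from lysed cultures, ex 485/em 535 nm. Parasitized red cells had grown 72 h with compound; data scaled between 0.29 uM artemisinin and DMSO wells and corrected using vehicle-only plates.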

[2] = system: CP192
Summary of the method: as §1

[3] = system: CP194
Summary of the method: as §1

[4] = system: CP201
Summary of the method: as §1

[5] = system: CP203
Summary of the method: as §1

[6] = system: CP211
Summary of the method: as §1

[7] = system: CP215
Summary of the method: as §1

[8] = system: CP217
Summary of the method: as §1

[9] = system: CP237
Summary of the method: as §1

[10] = system: CP238
Summary of the method: as §1

[11] = system: CP247
Summary of the method: as §1

[12] = system: CP250
Summary of the method: as §1

[13] = system: CP252
Summary of the method: as §1

[14] = system: CP256
Summary of the method: as §1

[15] = system: CP260
Summary of the method: as §1

[16] = system: CP262
Summary of the method: as §1

[17] = system: CP265
Summary of the method: as §1

[18] = system: CP266
Summary of the method: as §1

[19] = system: CP268
Summary of the method: as §1

[20] = system: CP269
Summary of the method: as §1
Potency is read from the fitted curve at half-maximal effect.

Structure (SMILES) | Potency [1] | Potency [2] | Potency [3] | Potency [4] | Potency [5] | Potency [6] | Potency [7] | Potency [8] | Potency [9] | Potency [10] | Potency [11] | Potency [12] | Potency [13] | Potency [14] | Potency [15] | Potency [16] | Potency [17] | Potency [18] | Potency [19] | Potency [20]
C[C@](N)(Cc1ccc(O)c(O)c1)C(=O)O | inactive | inactive | inactive | inactive | inactive | inactive | inactive | inactive | inactive | inactive | inactive | inactive | inactive | inactive | inactive | inactive | inactive | inactive | inactive | inactive
NC(=O)OCC(COC(N)=O)c1ccccc1 | inactive | inactive | inactive | inactive | – | inactive | inactive | inactive | inactive | inactive | inactive | inactive | inactive | inactive | inactive | inactive | inactive | inactive | inactive | inactive
Cc1cnc(C(=O)NCCc2ccc(S(=O)(=O)NC(=O)NC3CCCCC3)cc2)cn1 | inactive | inactive | inactive | inactive | – | inactive | inactive | inactive | inactive | inactive | inactive | inactive | inactive | inactive | inactive | inactive | inactive | inactive | inactive | inactive
CN1CCN2c3ccccc3Cc3ccccc3C2C1 (stereo unspecified) | inactive | inactive | inactive | inactive | – | inactive | inactive | inactive | inactive | inactive | inactive | inactive | inactive | inactive | inactive | inactive | inactive | inactive | inactive | inactive
NCCS(=O)(=O)O | inactive | inactive | inactive | inactive | inactive | inactive | inactive | inactive | inactive | inactive | inactive | inactive | inactive | inactive | inactive | inactive | inactive | inactive | inactive | inactive
NCCc1cnc[nH]1 | inactive | inactive | inactive | inactive | inactive | inactive | inactive | inactive | inactive | inactive | inactive | inactive | inactive | inactive | inactive | inactive | inactive | inactive | inactive | inactive
Cn1cnc2c1c(=O)[nH]c(=O)n2C | inactive | inactive | inactive | inactive | – | inactive | inactive | inactive | inactive | inactive | inactive | inactive | inactive | inactive | inactive | inactive | inactive | inactive | inactive | inactive
CN1C(C(=O)Nc2ccccn2)=C(O)c2ccccc2S1(=O)=O | inactive | inactive | inactive | inactive | – | inactive | inactive | inactive | inactive | inactive | inactive | inactive | inactive | inactive | inactive | inactive | inactive | inactive | inactive | inactive
CC(C)Cc1ccc(C(C)C(=O)O)cc1 (stereo unspecified) | inactive | inactive | inactive | inactive | inactive | inactive | inactive | inactive | inactive | inactive | inactive | inactive | inactive | inactive | inactive | inactive | inactive | inactive | inactive | inactive
CCOC(=O)C(C)(C)Oc1ccc(Cl)cc1 | inactive | inactive | inactive | inactive | inactive | inactive | inactive | inactive | inactive | inactive | inactive | inactive | inactive | inactive | inactive | inactive | inactive | inactive | inactive | inactive
NC(=O)NO | inactive | inactive | inactive | inactive | – | inactive | inactive | inactive | inactive | inactive | inactive | inactive | inactive | inactive | inactive | inactive | inactive | inactive | inactive | inactive
Cc1cn([C@H]2C=C[C@@H](CO)O2)c(=O)[nH]c1=O | inactive | inactive | inactive | inactive | inactive | inactive | inactive | inactive | inactive | inactive | inactive | inactive | inactive | inactive | inactive | inactive | inactive | – | inactive | inactive
CC(C)NCC(O)c1ccc(O)c(O)c1 (stereo unspecified) | inactive | inactive | inactive | inactive | – | inactive | inactive | inactive | inactive | inactive | inactive | inactive | inactive | inactive | inactive | inactive | inactive | – | inactive | inactive
NCCCCCC(=O)O | inactive | inactive | inactive | inactive | inactive | inactive | inactive | inactive | inactive | inactive | inactive | inactive | inactive | inactive | inactive | inactive | inactive | inactive | inactive | inactive
CS(=O)(=O)Nc1ccc([N+](=O)[O-])cc1Oc1ccccc1 | inactive | inactive | inactive | inactive | – | inactive | inactive | inactive | inactive | inactive | inactive | inactive | inactive | inactive | inactive | inactive | inactive | inactive | inactive | inactive
CN(CCOc1ccc(NS(C)(=O)=O)cc1)CCc1ccc(NS(C)(=O)=O)cc1 | inactive | inactive | inactive | inactive | inactive | inactive | – | inactive | inactive | inactive | inactive | inactive | inactive | inactive | inactive | inactive | inactive | inactive | inactive | inactive
CS(=O)(=O)CCNCc1ccc(-c2ccc3ncnc(Nc4ccc(OCc5cccc(F)c5)c(Cl)c4)c3c2)o1 | inactive | inactive | inactive | inactive | inactive | inactive | inactive | inactive | inactive | inactive | inactive | inactive | inactive | inactive | inactive | inactive | inactive | inactive | – | inactive
Clc1ccc2nsnc2c1NC1=NCCN1 | inactive | inactive | inactive | inactive | – | inactive | inactive | inactive | inactive | inactive | inactive | inactive | inactive | inactive | inactive | inactive | inactive | inactive | inactive | inactive
Cc1ccc(C(=O)Nc2ccc(S(=O)(=O)O)c3cc(S(=O)(=O)O)cc(S(=O)(=O)O)c23)cc1NC(=O)c1cccc(NC(=O)Nc2cccc(C(=O)Nc3cc(C(=O)Nc4ccc(S(=O)(=O)O)c5cc(S(=O)(=O)O)cc(S(=O)(=O)O)c45)ccc3C)c2)c1 | inactive | inactive | inactive | inactive | inactive | inactive | inactive | inactive | inactive | inactive | inactive | inactive | inactive | inactive | inactive | inactive | inactive | inactive | inactive | inactive
COc1ccccc1OCC(O)CN1CCN(CC(=O)Nc2c(C)cccc2C)CC1 (stereo unspecified) | inactive | inactive | inactive | inactive | – | inactive | inactive | inactive | inactive | inactive | inactive | inactive | inactive | inactive | inactive | inactive | inactive | inactive | inactive | inactive
Cc1cc(C(C)(C)C)c(O)c(C)c1CC1=NCCN1 | inactive | inactive | inactive | inactive | inactive | inactive | inactive | inactive | inactive | inactive | inactive | inactive | inactive | inactive | inactive | inactive | inactive | inactive | inactive | inactive
Nc1nnc(-c2cccc(Cl)c2Cl)c(N)n1 | inactive | inactive | inactive | inactive | – | inactive | inactive | inactive | inactive | inactive | inactive | inactive | inactive | inactive | inactive | inactive | inactive | inactive | inactive | inactive
CCC1(c2ccccc2)C(=O)NCNC1=O | inactive | inactive | inactive | inactive | inactive | inactive | inactive | inactive | inactive | inactive | inactive | inactive | inactive | inactive | – | – | inactive | inactive | inactive | inactive
Cc1cn([C@H]2C[C@H](N=[N+]=[N-])[C@@H](CO)O2)c(=O)[nH]c1=O | inactive | inactive | inactive | inactive | – | inactive | inactive | inactive | inactive | inactive | inactive | inactive | inactive | inactive | inactive | inactive | inactive | inactive | inactive | inactive
CCCNCC(O)COc1ccccc1C(=O)CCc1ccccc1 (stereo unspecified) | 1260 nM (active) | 2130 nM (active) | 3380 nM (active) | 6750 nM (active) | – | 4780 nM (active) | 1510 nM (active) | 891 nM (active) | 447 nM (active) | 1000 nM (active) | 1000 nM (active) | 1000 nM (active) | 631 nM (active) | 1000 nM (active) | 891 nM (active) | 4780 nM (active) | 355 nM (active) | 10700 nM (active) | 4260 nM (active) | 3790 nM (active)
CC(C)(C)C(=O)Oc1ccc(S(=O)(=O)Nc2ccccc2C(=O)NCC(=O)O)cc1 | inactive | inactive | inactive | inactive | inactive | inactive | inactive | inactive | inactive | inactive | inactive | inactive | inactive | inactive | inactive | inactive | inactive | inactive | inactive | inactive
